Screens deposited in PubChem BioAssay by The Scripps Research Institute Molecular Screening Center.
GPR151 ag – activators of human GPR151, primary screen, cell-based, PathHunter beta-arrestin, luminescence; actives 1% (n = 650,000); activation, % at 11.2 µM; G-protein coupled receptor 151 (Homo sapiens), Q8TDV0; PathHunter beta-arrestin GPR151 cells; AID 1508602, 2020; in the data active = activation above about 4.9%
MITF inh – MITF inhibitors, primary screen, biochemical, AlphaScreen, human; Microphthalmia-associated transcription factor (Homo sapiens), O75030; AlphaScreen MITF homodimerization, bead proximity signal; inhibition, % at 2.6 µM; actives 0.91% (n = 650,000); in the data active = inhibition above about 50%
Target sequence (O75030 whole entry, looked up): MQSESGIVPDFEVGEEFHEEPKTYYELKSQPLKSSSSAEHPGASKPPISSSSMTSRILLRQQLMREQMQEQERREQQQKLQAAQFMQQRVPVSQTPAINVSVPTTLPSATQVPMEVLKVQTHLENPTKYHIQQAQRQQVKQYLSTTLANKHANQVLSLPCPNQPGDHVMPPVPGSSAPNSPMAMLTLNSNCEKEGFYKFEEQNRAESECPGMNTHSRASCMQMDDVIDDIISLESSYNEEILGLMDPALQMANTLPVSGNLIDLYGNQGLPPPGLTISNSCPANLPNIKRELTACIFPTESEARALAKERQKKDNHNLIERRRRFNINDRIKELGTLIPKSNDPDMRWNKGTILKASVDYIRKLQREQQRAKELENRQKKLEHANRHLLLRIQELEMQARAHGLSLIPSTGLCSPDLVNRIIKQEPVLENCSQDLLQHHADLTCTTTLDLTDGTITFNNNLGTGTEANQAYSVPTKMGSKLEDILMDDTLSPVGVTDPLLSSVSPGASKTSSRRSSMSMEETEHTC
FBW7 activator – FBW7 E3 ligase activators, primary screen, biochemical, AlphaScreen, human | actives 0.13% (n = 650,000) | AlphaScreen FBW7–phospho-cyclin E peptide binding, activator screen | F-box/WD repeat-containing protein 7 (Homo sapiens), Q969H0 | normalized activity (activation), % at 26.1 µM | AID 1259310, 2017; in the data active = normalized activity above about 1.9%;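 also: purified mutant Fbw7 with reduced substrate affinity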
TEAD-YAP inh – TEAD-YAP interaction inhibition, primary screen, TEAD-YAP interaction inhibitor project, luminescence, HEK-TIYL cells; actives 1.4% (n = 640,000); AID 1259422, 2018; inhibition, % at 9.12 µM; TEAD-Gal4/YAP UAS-luciferase luminescence; in the data active = inhibition above about 32%
GPR151 conf act – GPR151 activators, triplicate retest, confirmation, cell-based, PathHunter beta-arrestin, luminescence. shares compounds with GPR151 ag. 6,700 tested, under 10 active. activation, % at 11.2 µM. AID 1508609, 2020. GPR151 PathHunter beta-arrestin cells, 90 min; % of EA-reagent control over plate median;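 active = mean percent activation across replicates above the confirmation screen cutoff of 4.91%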
GPR119 counter – GPR119 activators in beta-arrestin cells, counter-screen for GPR151 activator project, cell-based, PathHunter beta-arrestin, luminescence, triplicate; shares compounds with GPR151 ag; activation, % at 11.2 µM; AID 1508611, 2020; 90 min; 0 = compound-well median, 100 = enzyme-acceptor control; actives 0.3% (n = 6,700);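 active = mean percent activation in the counterscreen above 29.09%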;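 also: counterscreen on off-target GPR119 to flag nonselective hits from the GPR151 activator screen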
Hits are given with their value; i = inactive; nt = no result given; ! = not active in a repeat. A selection: hits, their analogues and other compounds. The true share with any hit is near 3.4%.

SMILES	GPR151 ag	MITF inh	FBW7 activator	TEAD-YAP inh	GPR151 conf act	GPR119 counter
COc1ccc(S(=O)(=O)Nc2ccc(O)c(Br)c2)cc1	5.9	i	i	i	i	i
CCCOc1ccc(-c2nnc(SCC(N)=O)n2-c2ccccc2)cc1	5.3	i	i	i	i	i
S=C1Nc2ccccc2C2CC=NN12 (centres undefined)	5.7	i	i	i	i	i
COc1ccc(Br)cc1S(=O)(=O)N(C)C1CCCCC1	i	i	i	i	nt	nt
COC(=O)C(C)N1C(=O)S/C(=C/c2cc(Cl)cc(OC)c2O)C1=O (centres undefined)	i	i	i	i	nt	nt
CCOC(=O)CN1C(=O)c2ccccc2S1(=O)=O	i	i	i	i	nt	nt
COc1ccc(Cl)cc1NC(=O)c1cnn2c1NC(c1ccc(OC)c(OC)c1)CC2C(F)(F)F (centres undefined)	8.6	i	i	i	i	i
O=C1N[C@@H](Cc2ccccc2)C(=O)N2CCN(C(=O)OCc3ccccc3)C[C@H]12	i	i	i	i	nt	nt
Fc1ccc2nc(Nc3nc(-c4cccnc4)cs3)sc2c1	i	i	i	i	nt	nt
Cc1ccc(NC(=O)c2ccccc2NC(=O)c2ccc(S(=O)(=O)N3CCc4ccccc43)cc2)c(C(=O)c2ccccc2)c1	8.7	i	i	i	i	i
O=C(Nc1ccc2c(c1)CCC2)c1ccc2c(=O)n(-c3cc(C(F)(F)F)ccc3Cl)c(=S)[nH]c2c1	i	i	i	i	nt	nt
CCOC(=O)C1=CN(C)C=C(C(=O)OCC)C1c1ccc(OC)c(OCc2ccccc2)c1	7.2	i	i	i	i	i
CC1(C2CCN(C(=O)C(=O)c3ccccc3)CC2)NC(=O)N(C2Cc3ccccc3C2)C1=O (centres undefined)	5.2	i	i	i	i	i
C1CN(c2nc3nonc3nc2N2CCSCC2)CCO1	8.9	i	i	i	i	i
Cc1cc(C)nc(SCC(=O)Nn2cnnc2)n1	7.1	i	i	i	i	i
CC(C)NC(NC(=O)c1ccccc1Cl)C(Cl)(Cl)Cl (centres undefined)	i	i	i	i	nt	nt
O=C1CCCN1CCCNc1nc(Nc2ccc(-n3ccnc3)cc2)nc2c1ncn2Cc1ccc(C(F)(F)F)cc1	i	i	i	i	nt	nt
CCc1ccc(NC(=O)CSc2nc3ccccc3c(=O)n2CCc2ccccc2)cc1	5.8	i	i	i	i	i
NC(CCC(=O)Nc1ccc([N+](=O)[O-])cc1)C(=O)O (centres undefined)	i	i	i	i	nt	nt
Cc1cccc(C)c1NC(=O)CSc1nc2ccccc2o1	7.6	i	i	i	i	i
COc1ccccc1/C=C1/SC(=S)N(Cc2ccco2)C1=O	i	i	i	i	nt	nt
COc1cc(Nc2nc(C)cc(Nc3ccc(NC(C)=O)cc3)n2)cc(OC)c1OC	i	i	i	i	nt	nt
Cn1c(=O)c2c(nc(NN)n2Cc2ccccc2)n(C)c1=O	6.8	i	i	i	i	i
CCOCCOC(=O)c1ccc(NC(=O)COc2ccccc2)cc1	5.0	i	i	i	i	i
COc1ccccc1C(=O)N1CCN(Cc2ccc3c(c2)OCO3)CC1	i	i	i	i	nt	nt
SMILES	GPR151 ag	MITF inh	FBW7 activator	TEAD-YAP inh	GPR151 conf act	GPR119 counter
Cc1ccc(N(C(C)C(=O)NCc2ccccn2)S(C)(=O)=O)cc1C (centres undefined)	5.4	i	i	i	i	i
c1ccc(Nc2nc(Nc3cnccn3)nc3c2ncn3-c2ccsc2)cc1	i	i	i	i	nt	nt
COc1ccccc1-c1cc(C(=O)Nc2ccc(C#N)cc2)no1	i	i	i	i	nt	nt
Cc1ccc(NC(=O)c2c[nH]c3ccccc3c2=O)c(C)c1	i	i	i	i	nt	nt
COc1cccc2sc(Nc3nnc(-c4ccccc4)o3)nc12	i	i	i	i	nt	nt
OC(CNCCNCC(O)COc1ccccc1)COc1ccccc1 (centres undefined)	i	i	i	i	nt	nt
O=C1N=C(N2CCOCC2)S/C1=C\c1c2ccccc2cc2ccccc12	i	i	i	i	nt	nt
COc1ccc2oc(=Nc3ccccc3)c(-c3nc4ccccc4[nH]3)cc2c1	i	i	i	i	nt	nt
CC(=O)CC(=O)NC1CCCCCCC1	i	i	i	i	nt	nt
Cc1ccc(-c2ccc(/C=C3\SC(=Nc4c(C)cccc4C)N(c4ccccc4)C3=O)o2)cc1Cl	i	i	i	i	nt	nt
Cc1nn(Cc2ccc(C(=O)NC3CCCC3)o2)c(C)c1[N+](=O)[O-]	5.5	i	i	i	i	i
COc1cc(OC)cc(C(=O)NC2C3CC4CC(C3)CC2C4)c1 (centres undefined)	12	i	i	i	i	i
CCOC(=O)c1oc2ccccc2c1NC(=O)C1COc2ccccc2O1 (centres undefined)	5.5	i	i	i	i	i
COc1ccc(Nc2nc(=S)[nH]c3cc(OC)c(OC)cc23)cc1OC	6.6	i	i	i	i	i
CC(Oc1ccccc1)C(=O)Nc1ccc(F)cc1F (centres undefined)	5.3	i	i	i	i	i
COc1ccc(C2/C(=C(/O)c3ccc(C)cc3)C(=O)C(=O)N2CCCC(=O)O)c(OC)c1 (centres undefined)	7.8	i	i	i	i	i
CCOc1ccc(Br)cc1/C=N\NC(=O)c1cc(C)[nH]n1	7.1	i	i	i	i	i
COc1ccccc1C(=O)Nc1ccccc1-c1nnn(CC(=O)NCc2ccco2)n1	5.3	i	i	i	i	i
COc1ccc(Cl)cc1NC(=O)CCc1nnc2ccc(N3CCN(C)CC3)nn12	5.1	i	i	i	i	i
NC(=O)NC1NC(=O)NC1=O (centres undefined)	5.7!	i	i	i	i	i
O=C1CCCN1CCCNc1nc(NCCN2CCOCC2)nc2c1ncn2-c1ccsc1	i	i	i	i	nt	nt
